Assay results taken from PubChem BioAssay AID1508600 (Functional Genomics Laboratory (NCATS/FGL), 2020).
Hit rate of the full screen: of about 53,000 sequences, about 3,700 (7%) were called active.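 Rule for the calls: active = gene knockdowns whose robust z-score for IL-1 alpha signal is at least 2 or at most -2, so actives lie on both sides; inactive = the rest.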 The sample as a whole holds a higher share of actives than the screen did.

Test: Components of the Cytosolic LPS Sensing Pathway: Gene Identification via Genome-wide siRNA Screen;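 note: robust z of the log signal after scaling to non-targeting control siRNA wells of the plate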
Settings: RAW264.7 macrophages, IL-1a HTRF, actives lie on both sides, screened at 100 nM (by protocol), cells primed 5 h with Pam3CSK4 first
Summary of the method: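 Using IL-1a HTRF as read-out, the screen measured release from RAW264.7 cells after 48h siRNA knockdown (100 nM), 5 h Pam3CSK4 priming and 24 h cytosolic LipidA. Values were expressed relative to negative-control wells as robust z-scores.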

Sequence | z-score
GGGCUAAUAUACAGAAAUATT against Rrm2b | -0.126 (inactive)
GGGAUUGGGUAUUUUUUAGTT against B4galt1 | -0.432 (inactive)
GGCCUUCGAAAUAAUUCUGTT against Ppp1r14d | -0.605 (inactive)
GGAAGGAUAUGAGAAUUUCTT against Nt5c3 | 2.51 (active)
GGUGUCUUUCUUCACUCUUTT against Olfr862 | 0.225 (inactive)
GGAGACUGUGGAUUUAAUUTT against Sult1a1 | 2.07 (active)
GGAUGGAAUGCAGAAACGATT against Pcp2 | -0.061 (inactive)
GCUAGUCAUGCUACGGAAUTT against Aftph | 0.601 (inactive)
GGGAUCAAUGUCAUCCUUUTT against Nif3l1 | -0.442 (inactive)
GGUGAUACGUAUUUUUUAGTT against Pan3 | -1.09 (inactive)
GGUUAGAGAUUGUUCUGUUTT against Olfr267 | 2.02 (active)
GCUGUCUCUACGUUGGAGATT against Adamts2 | 0.145 (inactive)
GGUUUUGGCGGAUACUAAGTT against Plin3 | -0.24 (inactive)
GGACCAGCUUGAAGCUGAATT against Atl2 | 0.388 (inactive)
GCCAAUGAGAGUAGGAAAGTT against Elovl3 | 1.43 (inactive)
GCGAUCAAAAAAGUUGCCUTT against Arhgap44 | -0.387 (inactive)
GGAUAUACACAACAGGCACTT against Tceal9 | 0.422 (inactive)
GGCCAGAUAGCAAAACAGCTT against Mpst | 0.897 (inactive)
GCCCUGUACCUUUUAGCUUTT against Olfr704 | -0.306 (inactive)
GGAGGCCAUCACACUUAGATT against 4933421I07Rik | -2.27 (active)
GGACCUUUAAAGCUAAGCUTT against Ccn5 | -1.4 (inactive)
GGAUGCUGUAACACUUUAUTT against Bcl6 | 3.31 (active)

Sequence | z-score
GGUAGAAGAGAACUGGACATT against Oas1a | 0.228 (inactive)
GGCUGGUGGAUAAUGAUUGTT against Tmem50b | 2.18 (active)
GGCGAACACUGUCAUGAAUTT against Spin4 | 3.37 (active)
GGACCAGUUAAAGUCACCATT against Atp4b | -1.81 (inactive)
GGUGUGUGGCCAGAAAGUUTT against Sfi1 | -2.83 (active)
CCAGAGCUUAUUGAGAUGCTT against Myh4 | -0.475 (inactive)
CCUUUAAAGGGCAUAUUCATT against Clip1 | 1.46 (inactive)
GGUUUCUUGCCAAGAAAUUTT against Asic5 | -0.359 (inactive)
CGACCAUACGAAUGCGGCATT against Zfp865 | 0.498 (inactive)
GGAAAUCCAUUGUUUAAAGTT against Wt1 | 2.01 (active)
GGCCAGAGGACUAUGUUAUTT against C1s2 | 1.24 (inactive)
CCCUAUGCAAUAUAUAGACTT against Tmsb15l | 0.174 (inactive)
GUCAGAACAAAACCAAAUGTT against E330013P04Rik | -0.152 (inactive)
GCAAUAUGUGACAAACUUCTT against Ptpn22 | 2.06 (active)
GGAGAAGAGCAGAAUAUGCTT against Baz1a | -1.48 (inactive)
GGAAAGAGAUUCUCUUCUATT against Nsun2 | -1.2 (inactive)
GGAGGAGAGAUGGUAAUCCTT against Olfr729 | -0.185 (inactive)
GGAGAAAGUGGACAGGGCUTT against Jph4 | 0.00563 (inactive)
CCUAAAGUCACAUCUAAGATT against Pum3 | 1.06 (inactive)
CCUAUAAUGGAGAUGAUACTT against Spty2d1 | -0.46 (inactive)
CGGUAAACAUCAGUAAUGATT against Drd5 | 0.0608 (inactive)
GGCCAAAGAGUUCAGCCUATT against Prrx2 | -0.29 (inactive)

Sequence | z-score
GGAUUUCUUUGUCAGUACUTT against Il22ra2 | 0.791 (inactive)
GGAUGAAGAUGGAGACAUGTT against Lmx1b | -2.58 (active)
GGAAAUCAGAAUUCCAAAATT against Cntn6 | 1.56 (inactive)
GCCACGUAGACUGAUAUAGTT against Irf5 | -1.16 (inactive)
GGAUCAAGCCGAACAGUUCTT against Pigk | 2.34 (active)
GCUUCAGUGGCUACUCUUGTT against H2-M2 | 0.63 (inactive)
GGCAGUGGAGUUAACAACATT against Dsg1b | -0.12 (inactive)
GGAAAGUUCCAAGUUACCATT against Arl13b | 1.18 (inactive)
GGAUGGACAUCCAAGCAGGTT against Fabp9 | -1.97 (inactive)
GGCUUCUUUAUGUUUCCUUTT against Usp48 | -1.46 (inactive)
GCCCGAUAUUAUAACGGUGTT against Eomes | 2.97 (active)
GGAGAAGUCCAUACGGAUCTT against Gpr18 | 0.184 (inactive)
CCCUGAGAAGGAUGCGAAATT against Mgat4b | 0.44 (inactive)
GCGUGAACACCUGAGGAUUTT against Rchy1 | -0.323 (inactive)
GGGUUACUUUAGCUAUUUCTT against Rbm14 | -1.11 (inactive)
CCCUACAGUACUAAUCAAATT against Ptgs2 | 0.6 (inactive)
GCAAAUGAGAGGUCUGUUGTT against Olfr1024 | -2.52 (active)
GGCACUCAGGAACUUCCUGTT against Eci3 | -2.05 (active)
GGACACUUCCAUGUGCUACTT against Cep19 | 2.14 (active)
GCCUAUUCUAUCGAUAACCTT against Cdh23 | 0.801 (inactive)
CCUACAGUAUGUGGCAGAUTT against Grb7 | -1.49 (inactive)
GGUUUUAAGCUUGCUUAUGTT against Ucma | 0.4 (inactive)

Sequence | z-score
CCAUAUAACUGCCAAUAAUTT against Ankrd7 | -2.02 (active)
GGGCAAGUUUUUUUUUCUUTT against Sf3a2 | 0.586 (inactive)
GGUCAUCAUGAGCCCAUGUTT against Olfr1341 | -1.72 (inactive)
CCAUUACAUCAGCUUUAUUTT against Pamr1 | -0.845 (inactive)
GGUGAAAUCCAGGAGUUUUTT against Rnd3 | 2.02 (active)
GGAUCCUGAACGAAAAAGGTT against Med19 | -0.0986 (inactive)
GGUCAUCUCCAAACCCUCCTT against Rbpj | 1.51 (inactive)
AUCCAUUUUGUGCUAGGCATT against Cacfd1 | 0.473 (inactive)
GCAGAUCAGAAGAAAUUUGTT against Jmy | 1.22 (inactive)
GGUUUACAAGAGUUACAGUTT against Brpf1 | 0.493 (inactive)
GGACCUCCCACAGUGUUAUTT against Enpp2 | -0.574 (inactive)
GGUACUCUGUGGAUAUCCCTT against Rpl27 | -0.224 (inactive)
GGUAUACAGGAUGUUAAGGTT against Pdlim4 | 0.889 (inactive)
GCGAUUGAGAGGCUACACUTT against Pigb | 0.402 (inactive)
CCCACAUAAAUAAGUUGGUTT against Olfr996 | -1.02 (inactive)
GGAAGCUGGCAAGUUUAUGTT against Cfap161 | -0.159 (inactive)
CCUGGGAGCCUAUUAUUCUTT against Ndufb10 | -0.032 (inactive)
CCGACAUUCGAGUUUUGCGTT against Rrp9 | -0.532 (inactive)
CCAUAUACCCUCGAUGCCATT against Abhd16b | -2.76 (active)
CCAUAGCAGGGAAGAUUUUTT against Kcnd2 | 3.78 (active)
GGUUGAUCCAAAAGAUUACTT against Rp2 | 0.557 (inactive)
GGGUGUUCCAGAAGUAUCUTT against Lars2 | -1.76 (inactive)

Sequence | z-score
GGCGAUUAUGGAAAAAUGUTT against Osbpl11 | -0.431 (inactive)
GGUCAUGGGACAGCAAAUGTT against Tmco6 | -1.67 (inactive)
CGAUGGAAGCACUUAUUUATT against Lep | 0.984 (inactive)
GCUUGCUUCGCCUACAUUGTT against Slc46a3 | -0.501 (inactive)
GGACAAGAAGGCAAAUUAGTT against Arhgap9 | 0.366 (inactive)
GGAUAUUCAGCACUGGGAATT against Rrm2 | -0.525 (inactive)
GGUGGACAAGGAGAGGACUTT against H2-Q1 | 0.109 (inactive)
GCCAGAGCUAGUUGAAUCCTT against Rce1 | 1.14 (inactive)
CCUGCUUCUCUACAACCAUTT against Olfr1209 | -0.817 (inactive)
GGCUCUCAUUGAUGCAUGUTT against Cpeb4 | -0.264 (inactive)
GGAUUUAGCCAAUCAAUCUTT against Cdc14b | -0.872 (inactive)
GGCCCUUGUUUAAAGCCAUTT against Asns | 0.0954 (inactive)
GGCACUCAACACCUGUAUATT against Olfr640 | -1.34 (inactive)
GGUCAGCAUCACCUACGAUTT against Prss8 | -0.688 (inactive)
GGCGAAAACGGUAAAGCCUTT against H1f4 | 0.448 (inactive)
GGGAUUGAUUUCAACAAUGTT against Vmn1r33 | 0.464 (inactive)
GGAAAAUAAGCAUAGUGAUTT against Spesp1 | -0.35 (inactive)
GGAAAUGUGGAAUACACCGTT against Prl7a2 | 1.39 (inactive)
GGUCAACCUAAACCAGCAGTT against Csn1s2a | -0.182 (inactive)
GGCCCAGCAAAAAAAGAAGTT against Usp46 | -0.397 (inactive)
